# Results filed as inconclusive are left out. Values without a mark were called inactive. Calls follow the shape of the dose curve; as a rule, active = well fitted curve in the direction sought with a large enough effect; inconclusive = small, poorly fitted or top-dose-only effect, or another doubt; inactive = no such curve, though single readings can be large or run the other way.
# Target: Polyunsaturated fatty acid lipoxygenase ALOX15 (Homo sapiens) (UniProt P16050)
# Assay: Counterscreen qHTS for inhibitors of human arachidonate 12S-lipoxygenase (ALOX12): ALOX15 Assay; also: 0% is about no effect
# Details: purified ALOX15 enzyme activity; series mostly up to 110 µM; activity change, negative = inhibition: at the top concentration
# Summary of the method: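 Xylenol orange–ferric complex formation, read as the 573 nm to 405 nm absorbance ratio, tracks product from 50 uM arachidonic acid turned over for 30 min at RT. Enzyme is 40 nM ALOX15, pH 7.5 HEPES buffer, compound-preincubated 15 min.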
# Chain of Polyunsaturated fatty acid lipoxygenase ALOX15 (Homo sapiens) (P16050 whole entry, looked up): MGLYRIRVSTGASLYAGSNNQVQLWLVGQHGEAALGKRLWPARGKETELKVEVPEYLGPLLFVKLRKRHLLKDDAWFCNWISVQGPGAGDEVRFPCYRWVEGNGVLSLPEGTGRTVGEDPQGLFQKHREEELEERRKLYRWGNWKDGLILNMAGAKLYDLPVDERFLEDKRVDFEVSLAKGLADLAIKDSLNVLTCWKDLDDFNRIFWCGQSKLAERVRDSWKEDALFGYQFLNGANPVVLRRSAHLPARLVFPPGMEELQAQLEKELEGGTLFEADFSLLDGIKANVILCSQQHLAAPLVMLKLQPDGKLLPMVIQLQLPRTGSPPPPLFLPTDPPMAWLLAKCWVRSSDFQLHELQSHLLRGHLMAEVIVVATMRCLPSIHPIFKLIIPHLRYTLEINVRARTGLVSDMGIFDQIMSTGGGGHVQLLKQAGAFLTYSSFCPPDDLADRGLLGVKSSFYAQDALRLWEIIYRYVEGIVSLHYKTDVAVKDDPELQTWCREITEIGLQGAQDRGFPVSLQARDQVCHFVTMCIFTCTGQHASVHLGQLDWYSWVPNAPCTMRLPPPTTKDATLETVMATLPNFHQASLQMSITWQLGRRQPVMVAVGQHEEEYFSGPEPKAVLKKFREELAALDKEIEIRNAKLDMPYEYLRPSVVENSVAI
row,SMILES,"activity change, negative = inhibition"
1,NCCC(=O)N1CCC2(CC1)CN(C(=O)Cc1ccc(Cl)cc1)CCO2,-29%
2,CC(C)(C)OC(=O)N1CC(Nc2cccc(Oc3ccccc3)c2)C1,-2.09% [at 146 µM]
3,CCN1CCC(c2nc3ccc(F)cc3c(=O)[nH]2)CC1,-2.36% [at 146 µM]
4,CCOc1cccc(CN2CCC3(Cc4ccccc4CNC3=O)C2)c1 (stereo not drawn),-23.1%
5,O=c1[nH]c(C2CCCN(Cc3ccc(-c4cc(F)cc(F)c4)cc3)C2)nc2ccc(F)cc12 (stereo not drawn),-9.41%
6,COc1ccc(CNc2ncnc3c2CN(C2CCCNC2)C(=O)CN3C)cc1OC (stereo not drawn),14.1%
7,CC(=O)NCCC(=O)N1Cc2ccccc2CC2(CCCCN2CC2CCNC2)C1 (stereo not drawn),-25.7%
8,COc1cccc(N2C(=O)NC(=NC3CCCCC3)C23CCCN(Cc2cccnc2)C3)c1 (stereo not drawn),-1.65%
9,CS(=O)(=O)N1CCC2(CC1)CN(Cc1ccc(O)cc1)Cc1ccccc1O2,-7.74%
10,CCc1nc2c(c(-c3ccc(OC)cc3)n1)CN([S+](=O)([O-])c1c(C)noc1C)CC2,-23.3%
11,CC(C)C(=O)N1Cc2ccccc2CC2(CCCCN2CC2CCNC2)C1 (stereo not drawn),-17.1%
12,O=C(O)c1cccc(-c2cnc3ccccc3c2)c1,2.07% [at 146 µM]
13,CN(c1ccc(Cl)c(Cl)c1)C1CNC1,-16.7% [at 146 µM]
14,O=C(c1ccc(C(F)(F)F)cc1)N1CCCC2(CC(c3ccccc3)=NO2)C1 (stereo not drawn),2.85%
15,COc1cccc([S+](=O)([O-])N2CCn3c(nn(-c4cccc(Cl)c4)c3=O)C2)c1,-0.101%
16,CN1CC(=O)N(C2CNC2)Cc2c(NC3CC3)ncnc21,-21.8% [at 146 µM]
17,CN1CC(=O)N(C2CCCNCC2)Cc2c(NCc3cccs3)ncnc21 (stereo not drawn),-19.1%
18,Cn1nc(C2CCNC2)c2c(C(=O)NCc3ccncc3)cc(C3CC3)nc21 (stereo not drawn),-21.6%
19,O=C(c1ccc(Cl)cc1)N1CC2(CCCN(Cc3ccc(Cl)cc3)C2)Cc2ccccc21 (stereo not drawn),-22.5%

row,SMILES,"activity change, negative = inhibition"
1,O=C(O)CCC(=O)N1Cc2ccccc2CC2(CCCN2CC2CCNC2)C1 (stereo not drawn),-30.7%
2,O=C1NCc2ccccc2CC12CCN(Cc1ccc([N+](=O)[O-])cc1)C2 (stereo not drawn),0.993%
3,NCc1ccccc1-c1cc(C(F)(F)F)ccc1Cl,-8.37% [at 146 µM]
4,Cc1noc(C)c1C(=O)N1CCN(c2ccc(Cl)nn2)C(=O)C1,-19.1% [at 146 µM]
5,COc1ccc(-c2cc(C(=O)NC3CCNCC3)c3c(C4CCCN4)noc3n2)cc1 (stereo not drawn),-6.82%
6,COc1cc(CN2CCC3(Cc4ccccc4CNC3=O)C2)cc(OC)c1 (stereo not drawn),-3.22%
7,CC(C)C(=O)N1CCCC2(Cc3ccccc3CN2[S+](=O)([O-])c2ccccc2)C1 (stereo not drawn),-13.4%
8,O=c1[nH]c(C2CCN(Cc3ccc(-c4cccnc4)cc3)CC2)nc2ccc(F)cc12,-8.08%
9,Cc1ccc(-c2ccc(CN)cc2)cc1Cl,24.8% [at 146 µM]
10,Cn1nc(C2CCCNC2)c2c(C(=O)NCC(F)(F)F)cc(C3CC3)nc21 (stereo not drawn),-15.3%
11,C[C@H](C(=O)N1Cc2ccccc2CC2(CCN(Cc3ccncc3)C2)C1)c1ccccc1 (stereo partly drawn),-13.1%
12,CCCC(=O)N1Cc2ccccc2CC2(CCCN(C)C2)C1 (stereo not drawn),-26% [at 146 µM]
13,CCCN1CCC2(CC1)Cc1ccccc1CN(C(=O)C(C)C)C2,-2.08% [at 146 µM]
14,Cc1cc(C(=O)N2CCC(F)CC2)c2c(C3CCCN3)noc2n1 (stereo not drawn),-5.46% [at 146 µM]
15,O=C(c1cc(C2CC2)nc2c1c(C1CCCN1)nn2-c1ccccc1)N1CCC(F)CC1 (stereo not drawn),-9.46%
16,O=C(N1CCOCC1)N1CCn2c(nnc2-c2cncc(Br)c2)C1,-22.6%
17,CNC1CCOc2ccccc21 (stereo not drawn),-17.1% [at 146 µM]
18,CCCC(=O)N1Cc2ccccc2CC2(CCN(Cc3ccccc3)CC2)C1,-9.59%
19,O=c1[nH]c(C2CCCN(Cc3cccc(Cl)c3)C2)nc2ccc(F)cc12 (stereo not drawn),-9.91%

# — PubChem BioAssay AID1671192 (National Center for Advancing Translational Sciences (NCATS), 2021)
